Measurements reported in ChEMBL document CHEMBL4888484, “Replenishing the malaria drug discovery pipeline: Screening and hit evaluation of the MMV Hit Generation Library 1 (HGL1) against asexual blood stage Plasmodium falciparum ,using a nano luciferase reporter read-out” (2022).
The campaign covered roughly 4,800 compounds. About 410 (8.5%) showed an effect of 50% or more. The entries come from a sample that favours strong results as a whole.

System: Plasmodium falciparum
Assay: Confirmatory screen in NF54 pLDH assay, in single point, at 2uM, 72h
Format: functional, Erythrocyte
Conditions: timepoint 72 hour

| SMILES | % Inhibition [%] |
| --- | --- |
| Cn1ccc(C(=O)Nc2ccc(-c3ccccc3)cn2)cc1=O | -11 |
| CCc1ccc(-n2c(=O)[nH]c3nc(N4CCN(c5ccccc5F)CC4)ncc3c2=O)cc1 | -25 |
| CC(C)Nc1nc2nonc2n2cnnc12 | 90 |
| N#Cc1ccc(O)c(NC(=O)c2snc(O)c2Cl)c1 | -3 |
| c1ccc2cc(-c3ccc4ccccc4n3)ccc2c1 | 16 |
| Cc1cc(NCCc2nccn2C)ncn1 | -4 |
| COc1cc(C=C(C(=O)Nc2ccccc2F)C(=O)Nc2ccccc2F)ccc1OCC(=O)Nc1cccc(C(F)(F)F)c1 | -18 |
| Cc1ccc(C(=O)N[C@@H](C)CCc2ccccc2)cc1S(=O)(=O)N1CCN(C)CC1 | -22 |
| CN(C)CCCNCc1ccc(Cl)cc1Cl | -7 |
| Cc1cccc(NC(=O)CCC(=O)OCC(F)(F)C(F)F)c1C | 1 |
| O=S(=O)(c1ccccc1C(F)(F)F)N1CC[C@]2(CCN(c3cccnc3)C2)C1 | 10 |
| Cc1cc(-c2ccccc2)c(C#N)c(=O)n1C(=O)c1ccc(C#N)cc1 | 11 |
| Cc1ccc(NC(=N)NC2=N[C@@H](CC(=O)Nc3cccc(C(F)(F)F)c3)C(=O)N2)cc1 | -10 |
| CCOc1c(CNC[C@H](C)O)cc(Br)cc1OC | 5 |
| CC(=O)c1ccc(C(C)(C)C)cc1NC(=O)C(C)C | 8 |
| CC1CCCN(C2(N3CCCC(C)C3)C(=O)Nc3ccc(F)cc32)C1 (configuration not stated) | 19 |
| Cn1cc(C(=O)NCC2CCN(S(=O)(=O)c3cccs3)CC2)cn1 | 2 |
| CCOC(=O)Oc1c(OC)cc(C(=O)Nc2ccc3c(c2)sc(=O)n3C)cc1OC | 15 |
| C[C@H](NC(c1ccccc1)c1ccccc1)c1nnc(-c2cccs2)o1 | 7 |
| COc1ccc(-c2c[n+](-c3ccc(Cl)cc3)c3n2CCCCC3)cc1 | 57 |
| O=C(O)c1ccc(N(C(=O)c2ccc3c(c2)OCO3)C(=O)c2ccc3c(c2)OCO3)cc1O | 15 |
| O=C(OCc1cncs1)c1ccccc1 | 10 |
| Cn1c(=O)c2c(ncn2CC(=O)N(Cc2ccccc2)C2CC2)n(C)c1=O | 2 |
| O=C1NCCCOc2cccc(c2)[C@H]2c3ccc(cc3CCN2C(=O)CCN2CCOCC2)Oc2ccc(O)c1c2 | 50 |
| C[C@H](c1ccccc1)N1C(=O)[C@@H]2CN(C(=O)CC(C)(C)C)CCN2C1=O | -13 |
| COc1ccccc1C(=O)NC1=C(C)Nc2ncnn2[C@H]1c1c[nH]c2ccccc12 | -5 |

| SMILES | % Inhibition [%] |
| --- | --- |
| O=C(CCc1nc2ccccc2c(=O)[nH]1)Nc1ccc(-n2cnnn2)cc1 | 6 |
| NC(=O)c1cc(Cl)c(Cl)c(Cl)c1 | -22 |
| CCC(=O)OCCN1CCN(CCN(C(=O)CC)c2ccc(C3CCCC3)cc2)CC1 | 3 |
| Cc1cc(C)n(-c2nnc(-c3ccccc3)c(-c3ccccc3)n2)n1 | 10 |
| CCN(C(=O)[C@H]1CCN(C)[C@@H](C)C1)C1CCCC1 | 11 |
| Cc1cc2ncn(CN3CC[C@@H](NC(=O)OC(C)(C)C)C3)c2cc1C | -7 |
| CC(C)n1nccc1NC(=O)c1c[nH]c2ccc(F)cc2c1=O | -4 |
| CC[C@@H](CO)NCc1cccc(OC)c1OCC(=O)NC(C)(C)C | -12 |
| Cc1cc(OC[C@@H](O)CNC(C)(C)CC(C)(C)C)cc(C)c1Cl | 57 |
| CC(C)c1nc(CN(C)[C@@H](C)C(=O)Nc2nccs2)cs1 | 23 |
| Cc1ccc(S(=O)(=O)Nc2cc3nc4ccccc4nc3n2CCc2ccccc2)cc1 | 97 |
| CC(C)(C)OC(=O)NC1CCN(c2ncc(C(=O)NCc3ccc(F)c(Cl)c3)c(N)n2)CC1 | -10 |
| CNC(=O)c1cc(Br)cnc1NC | 10 |
| NC(=NCCOc1ccc(Br)cc1)N1CCOCC1 | 8 |
| Cc1cccc(N2CCN(C(=O)CCC3=Nc4cc(C(F)(F)F)ccc4S(=O)(=O)N3)CC2)c1C | 12 |
| CCc1ncsc1C(=O)OCC1(C#N)CCOCC1 | -2 |
| O=C(c1coc(-c2ccccc2)n1)N1CCc2cc(Br)ccc21 | 1 |
| CC1=NN(c2ncc(C(F)(F)F)cc2Cl)C(=O)c2ccccc2O1 | 6 |
| O=C(c1ccccc1)C1C(c2ccccc2)N1C(=O)c1ccc(Cl)cc1Cl (configuration not stated) | 6 |
| Cc1cc(C)nc(NCCC[C@H]2CCCCO2)n1 | -15 |
| CCOc1ccc2sc(NC(=O)Cn3cnc4nc(N5CCCCC5)sc4c3=O)nc2c1 | -1 |
| CC(C)c1ccc2ncnc(N[C@H]3CCc4[nH]cnc4C3)c2c1 | 101 |
| COc1cccc(-c2cc(C(=O)Nc3ccc(F)c(Cl)c3)c3c(C)nn(C)c3n2)c1 | 4 |
| C[C@H]1CCCN(c2nc(-c3ccccn3)nc3ccccc23)C1 | 98 |
| COC1CCC(CC(=O)N[C@H]2CC(=O)N(c3ccccc3)C2)CC1 (some centres not stated) | 10 |
| CCn1cc(Cl)c(-c2nnc(-c3cccs3)o2)n1 | 0 |

| SMILES | % Inhibition [%] |
| --- | --- |
| Cc1nc(CC(=O)Nc2cc(C3CC3)nn2-c2ccccc2)cs1 | 8 |
| CCc1ccc(CN2CCC[C@H](c3ncc[nH]3)C2)nc1 | 52 |
| Cc1ncccc1C(=O)NCCc1csc(-c2ccccc2)n1 | -19 |
| CCc1ccc(C2=C[C@@H](c3cccc(OC)c3)n3ncc(C(=O)Nc4ccc(C)cc4)c3N2)cc1 | 70 |
| O=C(CC1CCOCC1)N1CCN(C(=O)c2ccco2)CC1 | -18 |
| CCOc1ccc(-c2cc3c(=O)n(CCC(=O)N4CCCC4)ccn3n2)cc1 | 7 |
| COc1ccc2oc(-c3ccc(CNC(=O)c4cccnc4)cc3)nc2c1 | 6 |
| CCn1ncc(-c2cc(C(F)(F)F)c3c(C(C)C)nn(-c4ccc(F)cc4)c3n2)c1C | -1 |
| Cc1c(S(=O)(=O)NCCn2nc(C(F)(F)F)cc2C)cnn1C | 8 |
| CCn1cc(Cl)c(C(=O)N2N=C3/C(=C/c4ccc5c(c4)OCO5)CCCC3C2c2ccc3c(c2)OCO3)n1 (configuration not stated) | 8 |
| O=c1[nH]c2cc(Cl)c(S(=O)(=O)Cl)cc2[nH]1 | 6 |
| COc1ccc(CNC(=N)NS(=O)(=O)c2ccc(OC)c(OC)c2)c(OC)c1 | 11 |
| CC(C)c1nnc(Cn2nnc(-c3ccncn3)n2)s1 | -12 |
| Cc1c(NC(=O)C(F)(F)[C@@]2(F)OC(F)(F)C(F)(F)C2(F)F)c(=O)n(-c2ccccc2)n1C | -16 |
| Cc1ccc(OCC(=O)Nc2cc(C)nn2-c2nc3c(cnn3-c3ccc(C)c(C)c3)c(=O)[nH]2)cc1 | 57 |
| COc1ccc(-n2ncc(Oc3cccc(C)c3)c(Nc3cccc(C(=O)NCc4ccc(F)cc4)c3)c2=O)cc1 | 30 |
| COc1ccc2c(O)cc(-c3ccccc3)nc2c1 | 1 |
| O=C(N[C@@H]1CN(Cc2ccccn2)CCC[C@H]1O)c1ccc(OCc2ccccc2)cc1 | 42 |
| CC(C)c1cc(CN(Cc2cc(C(C)C)c(O)c(C(C)C)c2)C2CCCCC2)cc(C(C)C)c1O | 98 |
| CN(Cc1ccn(C)n1)C(=O)c1cc(S(=O)(=O)N(C)C)c(Cl)cc1Cl | 8 |
| CCOc1cccc2c1OC1(C)C(C(=O)Nc3ccc(C)cc3C)C2NC(=O)N1c1ccccc1 (configuration not stated) | -7 |
| COc1cc(C(C)(C)C)c(OCC(=O)N(c2ccccc2)c2ccccc2)cc1C(C)(C)C | 7 |
| C[n+]1ccc(-c2ncc(-c3ccccc3)o2)c2ccccc21 | 62 |
| Cc1cccc(NC(=O)c2cc(Cl)c[nH]2)n1 | 6 |
| O=C(Nc1nnc(C2CC2)s1)[C@@H]1Cc2ccccc2O1 | 5 |
| CN(C)c1cccc(C(=O)N2CCN(c3ncc(F)cn3)C(=O)C2)c1 | 10 |

| SMILES | % Inhibition [%] |
| --- | --- |
| CC(C)C[C@@H]1N[C@H](C(=O)NCCN(C)C)Cc2c[nH]c3cccc1c23 | -19 |
| COC(=O)[C@H](C)N(C(=O)CO)c1c(C)cccc1C | 10 |
| CN1CCC(NCC[C@@H](Cc2ccccc2Cl)c2ccc(Cl)cc2)CC1 | 92 |
| CC(=O)Nc1cccc(C#CCN2CCN(c3ccc(F)cc3)CC2)c1 | 13 |
| O[C@@H](CNCc1ccsc1C(F)(F)F)c1cc(Cl)c2c(c1)OCCO2 | 29 |
| COc1cc(N2CCn3c(nc4cc(Cl)ccc43)C2)ccc1NC(=O)c1ccccc1OC | -10 |
| COc1ccc([C@@H]2C(C#N)(C#N)C23C(=O)CC(C)(C)CC3=O)cc1 | -12 |
| O=C(Cc1c(Cl)cccc1Cl)N1CC[C@]2(CCOC2)C1 | -19 |
| Cc1nn(-c2ccccc2)c2nc(Cc3ccccc3)nc(N3CCCN(C(=O)NC4CCCCC4)CC3)c12 | 8 |
| COc1ccc(CN2CCC(C(=O)NCCCN3CCOCC3)CC2)c(OC)c1 | 9 |
| Cc1ccc2c(c1)c1c(n2S(=O)(=O)c2ccc(C(C)(C)C)cc2)CCCN(C)C1 | 94 |
| CCn1cc(Cl)c(C(=O)N(C2CCCCC2)C2CCCCC2)n1 | 10 |
| Cc1cc(C)n(-c2nc(Nc3ccc(Cl)cc3)nc(Nc3ccc(Cl)cc3)n2)n1 | 87 |
| O=C(Cc1ccc(F)cc1)N[C@H](c1ccccc1)C1CC1 | 2 |
| COc1cc(C(=O)Nc2nnc(-c3ccc(C)s3)[nH]2)on1 | 9 |
| O=C(Nc1ccn(Cc2cccnc2)n1)c1ccc(-c2ccccc2F)o1 | 6 |
| COc1ccc(Nc2nnc(/C=C/c3ccccc3)c(=O)n2N)cc1 | 16 |
| Cc1ccccc1CC(=O)Nc1ccc(-c2nc3ncccc3o2)cc1 | 5 |
| CCC1C(C(=O)NCCN(C)CCOC)CCN1C(=O)OC(C)(C)C (configuration not stated) | 1 |
| Cc1c(C(=O)Nc2cccc(S(=O)(=O)NC3CC3)c2)cnn1C | 12 |
| Cc1cc(Br)c2c(c1)C(O)(N1CCCC(C)C1)C(=O)N2 (configuration not stated) | 9 |
| Cc1ccc(NC(=O)c2c(C)nc3sc(C(=O)NCc4ccccc4)c(N)c3c2-c2ccccc2Cl)c(C)c1 | 87 |
| C[C@H](O)CNCc1ccc(Cl)cc1Cl | 1 |
| O=C(NC1CCCNC1=O)NC1CCCC1c1ccc(Cl)cc1 (configuration not stated) | 10 |
